Hit rate of the full screen: of about 16,000 compounds, about 2,600 (16%) were called active. Not shown: some 20% with an inconclusive outcome. Calls come from the whole dose curve; as a rule, active = well fitted curve in the direction sought with a large enough effect; inconclusive = small, poorly fitted or top-dose-only effect, or effect the other way; inactive = no such curve, though single readings can be large or run the other way. A selection follows.
% is set by controls: 0 for no effect and ±100 for the full control effect.

The target of this test is Cytochrome P450 2D6 (Homo sapiens) (UniProt P10635). The test is described as follows: Cytochrome panel assay with activity outcomes. As to conditions: recombinant CYP, pro-luciferin dealkylation, luminescence, p450-cyp2d6; series mostly up to 57.1 µM.
Cytochrome P450 2D6 (Homo sapiens), sequence (P10635 whole entry, looked up): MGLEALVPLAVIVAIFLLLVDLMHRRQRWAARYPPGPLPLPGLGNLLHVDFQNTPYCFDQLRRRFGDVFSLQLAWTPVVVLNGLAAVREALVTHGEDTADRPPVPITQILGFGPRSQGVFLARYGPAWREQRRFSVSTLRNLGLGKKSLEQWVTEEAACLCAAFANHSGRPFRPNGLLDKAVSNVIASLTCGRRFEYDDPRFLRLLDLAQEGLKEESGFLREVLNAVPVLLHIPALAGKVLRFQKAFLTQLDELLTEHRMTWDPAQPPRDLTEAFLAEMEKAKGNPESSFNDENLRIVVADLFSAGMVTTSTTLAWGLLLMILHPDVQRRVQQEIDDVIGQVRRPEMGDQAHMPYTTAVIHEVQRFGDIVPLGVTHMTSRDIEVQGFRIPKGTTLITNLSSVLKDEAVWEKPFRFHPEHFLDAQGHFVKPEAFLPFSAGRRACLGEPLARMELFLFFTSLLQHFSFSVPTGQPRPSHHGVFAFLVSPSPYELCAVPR
On to `Cc1nc(-c2cccc(NC(=O)c3cc4cc(Br)ccc4oc3=O)c2)cs1`, for which the AC50 entry was “inactive”.

Regarding `N#Cc1cccc(NC(=O)N2CCCC3(CCN(C(=O)c4csnn4)CC3)C2)c1`, the AC50 entry was “inactive”.

As for `O=C1C=C[C@@H](O)[C@H]2[C@@H]3C(=O)N(c4cccc(Oc5ccccc5)c4)C(=O)[C@@H]3CC[C@H]12`, the activity, negative = inhibition was -0.0224% [at 11.4 µM] (inactive).

As to `C=CCNC(=O)c1ccc(-c2nc(-c3ccc(Cl)c(Cl)c3)cs2)cc1`, the AC50 entry is “inactive”.

On to `COc1ccc(C(=O)Nc2cccc(OC(=O)c3ccc(C)c(C)c3)c2)cc1`, for which the AC50 result was “inactive”.

Take `N[C@@H](C(=O)O)c1ccc(C(=O)O)cc1`: the AC50 entry is “inactive”.

With `Cc1oc(-c2cccs2)[n+]([O-])c1C`, the AC50 entry was “inactive”.

As for `CC1(C)O[C@@H]2C[C@H]3[C@H]4C[C@H](F)C5=CC(=O)CC[C@]5(C)[C@@H]4[C@H](O)C[C@]3(C)[C@]2(C(=O)CO)O1`, the activity, negative = inhibition was 1.64% [at 25.6 µM] (inactive).

As to `Cc1ccc(SCCNC(=S)Nc2ccc(C)c(C)c2)cc1`, the AC50 is 4.47 µM (active).

For the compound `CCOc1ccc(CSC(CC(=O)O)C(=O)O)cc1` (stereo unspecified), the AC50 entry is “inactive”.

`O=c1c(-c2cccc(Cl)c2)nc2cncnc2n1C1CC1`: the AC50 result was “inactive”.

On to `O=C1[C@H]2[C@H]3[C@H](O)[C@H](O)C/C(=N/OCc4ccccc4)[C@H]3CC[C@@H]2C(=O)N1Cc1ccc2c(c1)OCO2`, for which the activity, negative = inhibition is -14.6% [at 11.4 µM] (inactive).

Regarding `COc1ccc(NC(=O)N2CCC3(CC2)CCN(C(=O)c2cccc(F)c2)CC3)cc1`, the AC50 entry is “inactive”.

With `N[C@@H](C(=O)O)c1ccc(C(=O)O)c(O)c1`, the AC50 entry is “inactive”.

Consider `Cc1cc(N2CCOCC2)ncc1[N+](=O)[O-]`, for which the AC50 result was “inactive”.

With `COC(=O)[C@@]1(Cc2ccc(F)cc2)[C@H]2c3cc(C(=O)N4CCCC4)n(CCCNc4ncc(C(F)(F)F)cc4Cl)c3C[C@H]2CN1C(=O)c1ccccc1`, the AC50 entry is “inactive”.

For the compound `O=c1c2ccccc2c(-c2ccccc2)nn1Cc1ccc(Cl)cc1`, the AC50 was 11.2 µM (active).

In the case of `C=CCOc1ccc2cccc(/C=N/NC(=O)c3cc4cc([N+](=O)[O-])ccc4s3)c2c1`, the AC50 entry was “inactive”.

On to `CN(C)c1ncc2nc(-c3ccccc3)c(=O)n(C)c2n1`, for which the AC50 entry was “inactive”.

On to `CCOC(=O)C1=C(C)NC2=C(C(=O)C(C(=O)OCC)C(c3ccc(OC)cc3)C2)C1c1ccccn1` (stereo unspecified), for which the AC50 result is “inactive”.

Regarding `c1cncc(CNc2ccnc(-c3ccc4c(c3)OCO4)n2)c1`, the AC50 was 10 µM (active).

In the case of `O=C(O)/C(Cc1ccc([N+](=O)[O-])cc1)=N/O`, the activity, negative = inhibition is 6.05% [at 11.4 µM] (inactive).

Regarding `Cn1c(=O)c(-c2ccc(Cl)cc2)nc2cnc(Oc3ccccc3)nc21`, the AC50 entry is “inactive”.

`COC(=O)[C@@]1(Cc2ccc(OC)cc2)[C@H]2c3cc(C(=O)N4CCCC4)n(Cc4ccc(Cl)c(C(F)(F)F)c4)c3C[C@H]2CN1C(=O)c1ccccc1`: the AC50 entry is “inactive”.

As for `CC(C)NC(=O)N1CC[C@@]2(CCCN(C(=O)c3csnn3)C2)C1`, the AC50 entry was “inactive”.

For `C[C@@H](c1ccccc1)N1C(=O)[C@@H]2[C@H]3C(=CC[C@H]2C1=O)C(=O)[C@H]1O[C@H]1[C@H]3O`, the activity, negative = inhibition is 5.61% [at 11.4 µM] (inactive).

As for `COc1cc(OC)c(NC(=S)Nc2cccc(C(C)=O)c2)cc1Cl`, the AC50 was 15.8 µM (active).

On to `Cc1cc(Cl)ccc1OCC(=O)N/N=C1\CCCc2ccccc21`, for which the AC50 entry is “inactive”.

As to `O=S(=O)(c1cccc(C(F)(F)F)c1)N1CCC(c2cc(-c3cccc4ccccc34)n[nH]2)CC1`, the AC50 entry is “inactive”.

As to `COc1ccc(-c2cc(C3CCN(c4cc(Cl)nc(N)n4)CC3)[nH]n2)cc1`, the AC50 result is “inactive”.

Take `O=C(Cn1c(SCC(=O)N2CCc3ccccc3C2)nc2ccccc21)NC1CCCC1`: the AC50 was 25.1 µM (active).

Regarding `Cc1c(Cl)cccc1NC(=O)c1ccc(-n2ccnc2)nc1`, the AC50 is 0.0316 µM (active).

Consider `O=C(Nc1nccs1)c1sc2cc(Cl)ccc2c1Cl`, for which the AC50 result was “inactive”.

Consider `C#C[C@@]1(O)CC[C@@H]2[C@@H]3CCC4=CC(=O)CC[C@@H]4[C@H]3CC[C@]21CC`, for which the AC50 entry is “inactive”.

`CCNc1ncc2nc(-c3cc(F)cc(F)c3)c(=O)n(C[C@H]3CCCO3)c2n1`: the AC50 is 0.158 µM (active).

Regarding `Cc1ccc(C(=O)N/C(=C\c2ccc([N+](=O)[O-])cc2)C(=O)NCCc2ccccc2)cc1`, the AC50 entry is “inactive”.

In the case of `O=C(CSc1ccc(Cl)cc1)Nc1cccc(NC(=O)c2ccco2)c1`, the AC50 was 6.31 µM (active).

In the case of `CC1(C)O[C@@H]2O[C@H]([C@H](O)CO/N=C3/[C@H]4O[C@@H]4[C@@H](O)[C@H]4[C@H]3CCn3c(=O)n(-c5ccccc5)c(=O)n34)[C@@H](O)[C@@H]2O1`, the activity, negative = inhibition is 7.2% [at 11.4 µM] (inactive).

In the case of `CCc1c(C(C)O)oc2ccc3c(C)cc(=O)oc3c12` (stereo unspecified), the AC50 entry is “inactive”.

As for `Cc1cc(NC(=O)C2C3C(=O)N(Cc4ccc(Cl)cc4)C(C(=O)NC(C)(C)C)C34C=CC2(C)O4)no1` (stereo unspecified), the AC50 result is “inactive”.

Consider `Cc1ccc2c(C)nc(Nc3nc(CSc4nc5ccccc5[nH]4)cc(=O)[nH]3)nc2c1`, for which the AC50 was 3.55 µM (active).

Consider `COc1cccc(-c2nccc(NCc3cccc(C)c3)n2)c1`, for which the AC50 was 10 µM (active).

For the compound `CCS(=O)(=O)N1CCC(C(=O)NCC2CCCO2)CC1` (stereo unspecified), the AC50 entry was “inactive”.

As to `NCCCCN`, the AC50 entry is “inactive”.

Consider `NCCNC(=O)c1ncsc1-c1cccc(F)c1`, for which the AC50 result is “inactive”.

As to `CC(C)(CO[C@H]1C[C@H]2CC[C@@]1(C)C2(C)C)[N+](=O)[O-]`, the activity, negative = inhibition is 11.9% [at 11.4 µM] (inactive).

Take `O=c1[nH]c(SCc2cccc([N+](=O)[O-])c2)nc2nc[nH]c12`: the activity, negative = inhibition is 10.7% [at 11.4 µM] (inactive).

On to `NC(N)=Nc1nc2ccc([N+](=O)[O-])cc2[nH]1`, for which the activity, negative = inhibition was 2.98% [at 11.4 µM] (inactive).

As for `Cc1ccccc1CN1CCN(CC(=O)NCCCN2CCN(c3ccc(F)cc3)CC2)C1=O`, the AC50 was 6.31 µM (active).

As for `CCO/C(C)=N/n1c2nc3ccccc3nc2c2c(=O)n(CC(C)C)c(C)nc21`, the AC50 entry is “inactive”.

With `O=C(Cc1csc(Nc2nc(=S)[nH]c3ccccc23)n1)NCc1cccc(Cl)c1`, the AC50 result was “inactive”.

For `C#CCCCO/N=C1/C[C@@H](O)[C@@H](O)[C@@H]2[C@@H]3C(=O)N(CC)C(=O)[C@H]3CC[C@@H]12`, the activity, negative = inhibition is -16.9% [at 11.4 µM] (inactive).

For the compound `COc1ccc(-n2c(=O)c(-c3ccc(Cl)cc3)nc3cnc(N4CCOCC4)nc32)cc1`, the AC50 entry was “inactive”.

As for `Cc1cc(Cl)ccc1Oc1ncc(-c2ccc(Cl)cc2)cn1`, the AC50 result is “inactive”.

With `O=C(Nc1cccn2ncnc12)c1ccc(Cl)cc1Cl`, the AC50 entry was “inactive”.

`Cc1cccc(CN2CCN(CC(=O)O)C2=O)c1`: the AC50 result is “inactive”.

In the case of `O=S1(=O)CCN(c2ccccc2CC(c2c[nH]c3ccccc23)c2c[nH]c3ccccc23)CC1`, the activity, negative = inhibition is -18% [at 11.4 µM] (inactive).

In the case of `Cc1cc2nc(SCCOC(=O)Nc3ccc(Cl)cc3)nc(C)c2cc1C`, the AC50 was 8.91 µM (active).

As to `COc1cccc(-c2nc(N(C)Cc3ccco3)c3ccccc3n2)c1`, the half-maximal activity concentration (AC50) is 5.01 µM (active).

For the compound `Nc1nc2c(c(=O)[nH]1)N(C=O)[C@H](CNc1ccc(C(=O)N[C@@H](CCC(=O)O)C(=O)O)cc1)CN2`, the AC50 entry was “inactive”.

Take `NC/C=C\C(=O)O`: the AC50 entry was “inactive”.

`CC(C)=CCC/C(C)=C/CO/N=C1/C[C@@H](O)[C@@H](O)[C@@H]2[C@H]3C(=O)N(c4ccc(F)cc4F)C(=O)[C@@H]3CC[C@H]12`: the activity, negative = inhibition was 6.74% [at 11.4 µM] (inactive).

For the compound `O=C(Nc1ccccc1)N1CCOCC1`, the AC50 result was “inactive”.

Turning to `OC[C@H]1NC[C@@H](O)[C@@H](O)[C@H]1O`, the AC50 entry is “inactive”.

For `Cc1ccc(C(=O)Nc2cccc(-c3cnc4ccccc4n3)c2)cc1`, the AC50 result was “inactive”.

`c1cncc(-c2nnc3n2C2(CCCCC2)Cc2ccccc2-3)c1`: the AC50 result is “inactive”.

Turning to `O=C(CN1C(=O)C2C3C=CC(C3)C2C1=O)Nc1ccc2c(c1)OCCO2` (stereo unspecified), the AC50 result was “inactive”.

`C=CCNCCOCCOc1ccc(C)cc1[N+](=O)[O-]`: the AC50 was 3.16 µM (active).

`COc1ccc(-n2c(SC)nc(O)c(Cc3ccccc3)c2=O)cc1`: the AC50 entry was “inactive”.

For the compound `COC(=O)c1[nH]c2ccc(Br)cc2c1NC(=O)CN1CCN(C2CCCCC2)CC1`, the AC50 is 1 µM (active).

Turning to `Cc1ccc(NCCC(=O)c2ccc(Cl)cc2)cc1`, the AC50 result is “inactive”.

In the case of `CCOC(=O)C1=C(N)n2c(s/c(=C\c3ccco3)c2=O)=C(C(=O)OCC)C1c1ccco1` (stereo unspecified), the AC50 entry was “inactive”.

Turning to `Cc1cccc(N(CC(=O)NCCSCc2ccco2)S(=O)(=O)c2ccccc2)c1`, the AC50 is 10 µM (active).

Take `Fc1cccc(CSc2ncnc3c2ncn3[C@H]2CCCS2)c1`: the activity, negative = inhibition was 8.45% [at 11.4 µM] (inactive).

Regarding `O=C(O)CN(CCN(CC(=O)O)CC(=O)O)CC(=O)O.[Cu]`, the activity, negative = inhibition is 2.44% [at 11.4 µM] (inactive).

Turning to `CN(C(=O)c1cnc(N2CCN(c3ncccn3)CC2)c2ccccc12)c1ccc(Cl)cc1`, the AC50 was 12.6 µM (active).

As to `NCCSc1nc(-c2ccccc2)c(-c2ccccc2)o1`, the activity, negative = inhibition was 5.57% [at 11.4 µM] (inactive).

With `C=CCNC(=S)N1CCN(c2ncc3c(=O)c(C(=O)O)cn(CC)c3n2)CC1`, the AC50 result was “inactive”.

In the case of `C/C(CC(=O)NC1CCCC1)=N\NC(=O)Cc1cccs1`, the AC50 result is “inactive”.

In the case of `COc1ccc(NC(=O)COC(=O)c2c(-c3ccccc3)noc2C)cc1`, the AC50 result was “inactive”.

For `CCN(CC)CCOC(=O)[C@@H](c1ccccc1)C1CCCCC1`, the AC50 is 0.631 µM (active).

In the case of `COC(=O)c1cc(=O)[nH]c(=O)[nH]1`, the activity, negative = inhibition is -4.62% [at 11.4 µM] (inactive).

For `O=C(Nc1cccc(C(=O)Nc2ccc(S(=O)(=O)O)c3cc(S(=O)(=O)O)cc(S(=O)(=O)O)c23)c1)Nc1cccc(C(=O)Nc2ccc(S(=O)(=O)O)c3cc(S(=O)(=O)O)cc(S(=O)(=O)O)c23)c1`, the AC50 result was “inactive”.

On to `CCOC(=O)c1c(NC(=S)NC(=O)c2cnn(CC)c2)sc2c1CCC(C)C2` (stereo unspecified), for which the AC50 result is “inactive”.

Take `CCOC(=O)c1cc2c(=O)n3ccccc3nc2n(CCCOC)c1=NC(C)=O`: the AC50 result is “inactive”.

On to `O=C(Nc1ccccc1)c1ccccc1CC[N+](=O)[O-]`, for which the AC50 result was “inactive”.

In the case of `CC(=O)c1ccc(N2CCC(c3cc(-c4ccc(Cl)cc4Cl)n[nH]3)CC2)c([N+](=O)[O-])c1`, the AC50 entry is “inactive”.

As to `O=c1cnc2cnc(Nc3ccccc3)nc2n1C1CC1`, the AC50 result was “inactive”.

With `CCCCCCCOC1(c2ccccc2)OC(=O)c2ccccc21` (stereo unspecified), the AC50 result was “inactive”.

`CCN(CC)S(=O)(=O)c1ccc(NC(=O)COC(=O)c2ccc(Br)o2)cc1`: the AC50 was 3.16 µM (active).

In the case of `O=C(O)[C@H]1CN(CCCP(=O)(O)O)CCN1`, the AC50 result is “inactive”.

As to `O=C(c1cc(C(F)(F)F)cc(C(F)(F)F)c1)N1CCC2(CC1)CCN(c1ccncc1)CC2`, the AC50 is 15.8 µM (active).

Consider `CCOC(=O)c1c(C)c(C)n2c1NC(=O)C2`, for which the activity, negative = inhibition is -4.83% [at 11.4 µM] (inactive).

Take `CC(=O)OC[C@H]1O[C@@H](O/N=C(\C)CCN2CCCCc3nc(C)c(C)cc32)[C@H](OC(C)=O)[C@@H](OC(C)=O)[C@H]1OC(C)=O`: the AC50 was 3.98 µM (active).

On to `Clc1ccc(CSc2nnc(-c3cccnc3)o2)cc1`, for which the AC50 is 14.1 µM (active).

Consider `N[C@@H](Cc1c[nH]c2ccc([N+](=O)[O-])cc12)C(=O)O`, for which the activity, negative = inhibition is 4.93% [at 11.4 µM] (inactive).
